Several values for one entry are separate records, joined by “and”; a condition that tells them apart may be missing. Equal entries are not always repeated. About 2,000 (36%) of roughly 5,500 compounds were called active. About 18% were inconclusive and are not listed. No stated cut-off is given here; in the data, active means normalized growth mostly below about 0.91 (no sharp cut-off); inconclusive means no clear call, values can overlap the other calls; inactive means mostly above about 0.92. The list shows a part of the results.
Experiment: chemical genetic growth profiling, strain panel (AID 1159580);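 further: tested at 20 µM; growth read once vehicle control cultures reached saturation at 30 °C; 1 = growth at the plate median or of vehicle wells; lower values mean less growth of the strain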
Details: S. cerevisiae deletion strains, growth OD

Measured: normalized growth

CC(=O)O[C@]1(C)CC[C@@]23CC1C(C)(C)[C@@H]2CC[C@H]3C
inactive: locus YAL013W, strain DEP1, hits give low values 1 | locus YAL021C, strain ccr4, hits give low values 0.985 | locus YAL026C, strain drs2, hits give low values 0.979 | locus YAL030W, strain snc1, hits give low values 0.98 | locus YBL061C, strain skt5, hits give low values 0.967 | locus YBR009C, strain hhf1, hits give low values 0.968 | locus YBR021W, strain FUR4, hits give low values 0.954 | locus YBR023C, strain chs3, hits give low values 0.961 | locus YBR171W, strain sec66, hits give low values 0.969 | locus YBR229C, strain ROT2, hits give low values 1 | locus YBR231C, strain swc5, hits give low values 0.998 | locus YBR279W, strain paf1, hits give low values 0.979 | locus YCL011C, strain gbp2, hits give low values 0.975 | locus YCL016C, strain dcc1, hits give low values 0.976 | locus YCL029C, strain bik1, hits give low values 1.03 | locus YCL061C, strain MRC1, hits give low values 0.985 | locus YCL069W, strain vba3, hits give low values 0.976 | locus YCR088W, strain abp1, hits give low values 0.978 | locus YDL005C, strain med2, hits give low values 0.967 | locus YDL035C, strain GPR1, hits give low values 0.964 | locus YDL040C, strain nat1, hits give low values 0.972 | locus YDL074C, strain BRE1, hits give low values 0.958 | locus YDL101C, strain DUN1, hits give low values 0.981 | locus YDL185W, strain tfp1, hits give low values 1.02 | locus YDL192W, strain arf1, hits give low values 0.971 | locus YDR001C, strain nth1, hits give low values 0.977 | locus YDR069C, strain doa4, hits give low values 0.974 | locus YDR101C, strain arx1, hits give low values 1.02 | locus YDR137W, strain rgp1, hits give low values 0.944 | locus YDR159W, strain sac3, hits give low values 0.986 | locus YDR162C, strain NBP2, hits give low values 0.905 | locus YDR195W, strain ref2 0.995 | locus YDR297W, strain sur2, hits give low values 0.96 | locus YDR318W, strain mcm21, hits give low values 0.972 | locus YDR334W, strain swr1, hits give low values 0.974 | locus YDR335W, strain msn5, hits give low values 0.975 | locus YDR388W, hits give low values 1.01 | locus YDR392W, strain spt3, hits give low values 0.964 | locus YDR502C, strain sam2, hits give low values 0.979 | locus YEL003W, strain gim4, hits give low values 0.977 | locus YEL037C, strain rad23, hits give low values 0.975 | locus YEL061C, strain CIN8 (second series), hits give low values 0.981 | locus YEL061C, strain CIN8, hits give low values 0.996 | locus YER015W, strain faa2, hits give low values 0.974 | locus YER016W, strain bim1, hits give low values 0.966 | locus YER110C, hits give low values 1.02 | locus YER111C, strain swi4, hits give low values 0.967 | locus YER155C, strain BEM2 (second series), hits give low values 0.974 | locus YER155C, strain BEM2, hits give low values 0.95 | locus YER167W, strain BCK2, hits give low values 0.982 | locus YFR010W, strain ubp6, hits give low values 0.994 | locus YGL078C, strain dbp3, hits give low values 1.01 | locus YGL086W, strain mad1, hits give low values 1.02 | locus YGL167C, strain pmr1, hits give low values 0.977 | locus YGL173C, strain kem1, hits give low values 0.975 | locus YGL227W, strain vid30, hits give low values 0.969 | locus YGL240W, strain doc1, hits give low values 1.01 | locus YGL248W, strain PDE1, hits give low values 0.934 | locus YGL253W, strain hxk2, hits give low values 0.981 | locus YGR078C, strain PAC10, hits give low values 0.946 | locus YGR135W, strain pre9, hits give low values 0.985 | locus YGR252W, strain gcn5, hits give low values 0.867 | locus YHR013C, strain ard1, hits give low values 0.959 | locus YHR027C, strain rpn1, hits give low values 0.986 | locus YHR030C, strain SLT2, hits give low values 0.964 and 0.917 | locus YHR079C, strain IRE1 (second series), hits give low values 1.01 | locus YHR079C, strain IRE1, hits give low values 0.951 | locus YHR094C, strain hxt1, hits give low values 1.01 | locus YHR129C, strain ARP1, hits give low values 0.978 | locus YHR142W, strain chs7, hits give low values 0.967 | locus YHR200W, strain rpn10, hits give low values 1 | locus YIL066C, strain RNR3, hits give low values 0.973 | locus YIL073C, strain SPO22, hits give low values 0.923 | locus YIL125W, strain kgd1, hits give low values 1.01 | locus YIR030C, strain dcg1, hits give low values 0.997 | locus YJL092W, strain hpr5, hits give low values 0.983 | locus YJL095W, strain BCK1 (second series), hits give low values 0.981 | locus YJL095W, strain BCK1, hits give low values 0.84 and 0.968 | locus YJL115W, strain asf1, hits give low values 0.975 | locus YJL129C, strain trk1, hits give low values 0.981 | locus YJL134W, strain LCB3, hits give low values 1.01 | locus YJL154C, strain vps35, hits give low values 0.962 | locus YJL164C, strain tpk1, hits give low values 0.978 | locus YJL166W, strain qcr8, hits give low values 0.978 | locus YJL168C, strain set2, hits give low values 1.01 | locus YJL187C, strain SWE1 (second series), hits give low values 0.97 | locus YJR043C, strain POL32, hits give low values 0.995 | locus YJR066W, strain TOR1, hits give low values 0.958 | locus YJR075W, strain HOC1, hits give low values 0.956 | locus YKL009W, strain mrt4, hits give low values 1.08 | locus YKL068W, hits give low values 0.998 | locus YKL085W, strain MDH1 (second series), hits give low values 1 | locus YKL085W, strain MDH1, hits give low values 1 | locus YKL160W, strain elf1, hits give low values 0.968 | locus YKL190W, strain CNB1, hits give low values 1 | locus YKR001C, strain vps1, hits give low values 0.98 | locus YKR026C, strain gcn3, hits give low values 0.974 | locus YKR091W, strain srl3, hits give low values 0.974 | locus YLL001W, strain dnm1, hits give low values 0.978 | locus YLL026W, hits give low values 0.971 | locus YLL041C, strain sdh2, hits give low values 0.973 | locus YLR027C, strain aat2, hits give low values 0.964 | locus YLR039C, strain RIC1, hits give low values 0.853 | locus YLR058C, strain SHM2, hits give low values 0.974 | locus YLR102C, strain apc9, hits give low values 1.01 | locus YLR113W, strain HOG1, hits give low values 0.911 | locus YLR221C, strain rsa3, hits give low values 0.977 | locus YLR258W, strain gsy2, hits give low values 0.957 | locus YLR262C, strain YPT6 (second series), hits give low values 0.987 | locus YLR262C, strain YPT6, hits give low values 0.848 | locus YLR268W, strain sec22, hits give low values 1.03 | locus YLR320W, strain mms22, hits give low values 0.981 | locus YLR330W, strain CHS5, hits give low values 1 | locus YLR342W, strain FKS1 (second series), hits give low values 1 | locus YLR342W, strain FKS1, hits give low values 0.995 | locus YLR357W, strain rsc2, hits give low values 0.989 | locus YLR370C, strain arc18, hits give low values 0.976 | locus YLR371W, strain rom2, hits give low values 1.01 | locus YLR384C, strain iki3, hits give low values 0.977 | locus YLR418C, strain cdc73, hits give low values 0.864 | locus YML016C, strain PPZ1, hits give low values 1 | locus YML032C, strain rad52, hits give low values 0.965 | locus YML120C, strain ndi1, hits give low values 0.976 | locus YML124C, strain tub3, hits give low values 0.999 | locus YMR058W, strain fet3, hits give low values 0.968 | locus YMR078C, strain ctf18, hits give low values 1.01 | locus YMR125W, strain sto1, hits give low values 0.966 | locus YMR129W, hits give low values 0.973 | locus YMR205C, strain PFK2, hits give low values 0.933 | locus YMR223W, strain ubp8, hits give low values 0.959 | locus YMR231W, strain pep5, hits give low values 0.976 | locus YMR263W, strain SAP30, hits give low values 0.983 | locus YMR307W, strain GAS1, hits give low values 0.74 | locus YNL067W, strain RPL9B, hits give low values 0.969 | locus YNL071W, strain lat1, hits give low values 0.982 | locus YNL183C, strain NPR1, hits give low values 0.961 | locus YNL209W, strain ssb2, hits give low values 0.983 | locus YNL233W, strain BNI4, hits give low values 0.933 | locus YNL248C, strain rpa49, hits give low values 0.978 | locus YNL250W, strain rad50, hits give low values 1.01 | locus YNL271C, strain bni1, hits give low values 1.01 | locus YNL298W, strain CLA4, hits give low values 1.03 | locus YNL307C, strain MCK1, hits give low values 1.01 | locus YNL322C, strain KRE1 (second series), hits give low values 0.952 | locus YNR049C, strain mso1, hits give low values 0.995 | locus YNR052C, strain pop2, hits give low values 0.986 | locus YOL012C, strain htz1 0.829 | locus YOL147C, strain pex11, hits give low values 1 | locus YOR001W, strain rrp6, hits give low values 0.996 | locus YOR061W, strain CKA2, hits give low values 1 | locus YOR069W, strain VPS5, hits give low values 1 | locus YOR070C, strain gyp1, hits give low values 0.993 | locus YOR080W, strain dia2, hits give low values 0.967 | locus YOR083W, strain WHI5, hits give low values 0.979 | locus YOR106W, strain vam3, hits give low values 0.979 | locus YOR136W, strain idh2, hits give low values 1.02 | locus YOR144C, strain elg1, hits give low values 1.01 | locus YOR231W, strain MKK1, hits give low values 0.958 | locus YOR265W, strain rbl2, hits give low values 0.999 | locus YOR270C, strain vph1, hits give low values 0.897 | locus YOR290C, strain snf2, hits give low values 0.947 | locus YOR316C, strain cot1, hits give low values 1 | locus YPL051W, strain arl3, hits give low values 0.976 | locus YPL055C, strain LGE1, hits give low values 0.937 | locus YPL078C, strain atp4, hits give low values 0.999 | locus YPL106C, strain sse1, hits give low values 0.969 | locus YPL240C, strain hsp82, hits give low values 0.982 | locus YPL256C, strain CLN2, hits give low values 0.991 | locus YPR119W, strain clb2, hits give low values 1.01 | locus YPR141C, strain kar3, hits give low values 1 | locus YPR163C, strain tif3, hits give low values 1.02 | locus YPR167C, strain met16, hits give low values 0.98 | strain wtn01, hits give low values 1.04
active: locus YOR184W, strain ser1, hits give low values 0.846

— PubChem BioAssay AID1159580 (chemical genetic matrix, 2015)
